Each structure is given as a SMILES string. Screen size: about 340,000 compounds; about 3,300 (0.97%) were called active. About 9% were inconclusive and are not listed. The call rests on the fitted dose curve; in most records, active means well fitted inhibition curve with a large enough effect; inconclusive means small, poorly fitted or top-dose-only effect, or effect the other way; inactive means flat fitted curve, though single readings scatter. This is one part of the list.
Potency means the concentration at half of the fitted maximal effect.

The test in a line: qHTS Assay for Modulators of miRNAs and/or Inhibitors of miR-21. Further: nearly all actives have a fitted effect of over 55% in size. The following applies: HeLa miR-21-FLuc reporter, luciferase luminescence, 48 h; actives lower the signal. In outline: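 HeLa miR-21-FLuc reporter line, endogenous miR-21; 2000 cells/well in DMEM/10% FBS; compound titration up to ~40uM final, 48 h, 37 degree Celsius; luciferase detection reagent, 15 min lysis, CCD luminescence.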
For the molecule `Cc1ccccc1-c1nc2cc(NC(=O)C3CC3)ccc2o1`, the Potency is 0.414 µM (active).
As for `O=C(Cn1cnc2ccccc2c1=O)c1ccc(Br)cc1`, the Potency was 5.21 µM (active).
Next, `O=[N+]([O-])c1ccccc1COc1ccc(Cl)c2cccnc12`: 0.293 µM (active).
Next, `Cc1ccc(-c2cc(C(=O)O)n(Cc3ccccc3)n2)cc1`: 14.7 µM (active); `O=S(=O)(Nc1ccc(-c2nc3cccnc3s2)cc1)c1ccccc1F`: 13.1 µM (active).
Regarding `CC(C)c1ccc(N(C(=O)c2ccco2)C(C(=O)NC2CCCC2)c2ccncc2)cc1` (configuration not stated), the Potency is 6.56 µM (active).
In the case of `NC(=O)c1ccccc1OCc1nc2ccccc2s1`, the Potency is 1.47 µM (active).
Next, `O=C(O)c1ccccc1OCc1nc2ccccc2s1`: 3.29 µM (active); `Cc1cc(OCc2nc3ccccc3s2)ccc1N`: 1.17 µM (active); `OCc1cc(Br)ccc1OCc1nc2ccccc2s1`: 1.65 µM (active).
Next, `Cc1ccc2c(c1)COc1c3ccc(C(=O)NCCO)cc3nn1-2`: 5.21 µM (active); `CC(C)[C@@H](CO)NC(=O)c1ccc2c3n(nc2c1)-c1ccc(Cl)cc1CO3`: 1.85 µM (active).
Next, `O=C(NCCO)c1ccc2c3n(nc2c1)-c1ccc(Cl)cc1CO3`: 9.27 µM (active); `O=C(Nc1sc2c(c1C(=O)NCc1ccco1)CCCC2)c1cc(=O)c2ccccc2o1`: 5.85 µM (active).
On to `COc1ccc(OCc2cc(C(=O)N(C)Cc3nnc(C)o3)no2)c(Cl)c1`, for which the Potency was 14.7 µM (active).
As to `Cc1nnc(CN(C)C(=O)c2cc(COc3ccc(F)cc3Cl)on2)o1`, the Potency is 13.1 µM (active).
Regarding `Cc1cc(CN(C)C(=O)c2cc(COc3ccc(F)cc3Cl)on2)n[nH]1`, the Potency was 10.4 µM (active).
Next, `S=C(c1ccc(-c2cccc(Cl)c2)o1)N1CCCCC1`: 1.31 µM (active); `N#CCCN1CCN(C(=S)c2ccc(-c3cccc(Cl)c3)o2)CC1`: 13.1 µM (active).
Next, `O=[N+]([O-])c1cccc(-c2ccc(C(=S)N3CCOCC3)o2)c1`: 1.04 µM (active); `S=C(c1ccc(-c2ccc(Cl)c(Cl)c2)o1)N1CCOCC1`: 1.47 µM (active); `S=C(c1ccc(-c2cccc(Cl)c2)o1)N1CCOCC1`: 3.69 µM (active).
Consider `COCCN=C1NN=C(c2ccc(C)c([N+](=O)[O-])c2)CS1`, for which the Potency is 4.14 µM (active).
Regarding `C=C(C)CSc1nncn1/N=C/c1ccc(OC)cc1`, the Potency is 11.7 µM (active).
Next, `C=CCSc1nncn1/N=C/c1ccc(OC)cc1`: 2.61 µM (active); `O=[N+]([O-])c1ccc2nc(-c3ccncc3)[nH]c2c1`: 18.5 µM (active); `Fc1cc2nc(-c3ccncc3)[nH]c2cc1F`: 16.5 µM (active).
Consider `Cn1cccc1-c1nc2ccc([N+](=O)[O-])cc2[nH]1`, for which the Potency is 2.07 µM (active).
Next, `Cc1ccc(CNC(=O)c2ccc3c(c2)nc2n3CCCC2)cc1`: 18.5 µM (active).
`COc1cc(OC)cc(C(=O)Nc2ccc3nc4n(c(=O)c3c2)CCCCC4)c1`: the Potency is 2.33 µM (active).
Next, `COc1ccc(-c2cc3nc4n(c(=O)c3s2)CCCCC4)cc1`: 0.369 µM (active).
Regarding `CC1CCn2c(nc3cc(C(=O)NCc4ccccc4)ccc32)C1` (configuration not stated), the Potency was 7.36 µM (active).
As to `CCOc1ccc(CNC(=O)c2ccc3c(c2)nc2n3CCCCC2)cc1`, the Potency is 2.07 µM (active).
Next, `COc1ccc(CNC(=O)c2ccc3c(c2)nc2n3CCCCC2)cc1`: 4.65 µM (active); `COc1ccc(N=C2C(=Nc3ccc(OC)cc3)N(c3ccccc3)C(=S)N2C(=O)c2ccc(Cl)cc2)cc1`: 5.21 µM (active); `CCc1ccc(-c2csc(NC(=O)COC(=O)CCc3nc4ccccc4s3)n2)cc1`: 2.07 µM (active).
Next, `COc1ccc(-c2csc(NC(=O)COC(=O)c3ccco3)n2)cc1`: 3.69 µM (active).
Next, `CCc1ccc(-c2csc(NC(=O)Oc3ccccc3)n2)cc1`: 3.69 µM (active).
Turning to `Cc1nc(N)sc1N=Nc1ccc(Br)cc1`, the Potency is 0.736 µM (active).
As to `Cc1nc(N)sc1N=Nc1ccccc1C(F)(F)F`, the Potency was 5.21 µM (active).
As for `Cc1nc(N)sc1N=Nc1ccc(F)cc1`, the Potency is 4.65 µM (active).
Next, `COCCN(CCOC)c1ncnc2c1cnn2-c1ccc(Cl)cc1`: 7.36 µM (active); `Cc1cccc(-n2ncc3c(N(CCO)CCO)ncnc32)c1`: 5.21 µM (active); `CCCCN(c1ccccc1)c1ncnc2c1cnn2-c1ccc(Cl)cc1`: 5.85 µM (active).
Next, `CCN(c1ccccc1)c1ncnc2c1cnn2-c1ccccc1`: 7.36 µM (active); `Cc1ccc2c(c1)c1cccc3c1n2CCN3CCC(N)=O`: 6.56 µM (active); `CC(=O)N1CCn2c3ccc(C)cc3c3cccc1c32`: 14.7 µM (active).
Next, `CC(Oc1ccc(Cl)cc1Cl)c1nc(-c2ccccn2)no1` (configuration not stated): 6.56 µM (active); `CC(C)(C)c1ccc(OCc2nc(-c3ccccn3)no2)c(Br)c1`: 1.65 µM (active); `Clc1cc(Cl)c(OCc2nc(-c3ccccn3)no2)cc1Cl`: 0.736 µM (active).
Consider `Clc1ccc(OCc2nc(-c3ccncc3)no2)c(Br)c1`, for which the Potency was 1.65 µM (active).
As to `Nc1cnc(Nc2ccc(Br)cc2)nc1N`, the Potency is 11.7 µM (active).
Turning to `Cc1ccc2c(c1)-c1nc3ccccc3cc1C2=NC1CCCCC1`, the Potency was 0.656 µM (active).
Next, `CC(C)CCn1cnc2c(sc3nc4c(cc32)CSC(C)(C)C4)c1=O`: 0.293 µM (active); `CCCCn1cnc2c(sc3nc4c(cc32)CSC(C)(C)C4)c1=O`: 0.585 µM (active); `COc1ccc(C(=O)COc2ccccc2C#N)cc1`: 4.65 µM (active).
Next, `NC(=O)c1ccccc1NC(=O)COc1ccc(Cl)cc1`: 4.65 µM (active); `O=C(COc1ccccc1)Nc1ccc(Cl)cc1Cl`: 5.85 µM (active); `COc1cccc(NC(=O)COc2ccc(C)cc2)c1`: 7.36 µM (active).
Next, `COC(=O)c1ccc(OCC(=O)c2cccc(OC)c2)cc1`: 10.4 µM (active); `Cc1ccc(OCC(=O)Nc2ccccc2C(N)=O)cc1`: 1.17 µM (active).
Consider `Cc1sc2c(c1C)C(=O)NC(c1ccccc1F)N2` (configuration not stated), for which the Potency was 7.36 µM (active).
Next, `Cc1ccc(OCCOc2ccc(Br)cc2)c([N+](=O)[O-])n1`: 5.85 µM (active).
`Cc1ccc(OCCOc2cccc(Br)c2)c([N+](=O)[O-])n1`: the Potency was 6.56 µM (active).
Next, `COc1ccc(OCCOc2ccc(C)nc2[N+](=O)[O-])cc1`: 13.1 µM (active).
Next, `COc1ccc(OCCOc2ccccc2[N+](=O)[O-])cc1`: 6.56 µM (active).
Next, `O=C(O)c1cccc(-c2nnn(Cc3ccccc3Cl)n2)c1`: 0.414 µM (active); `O=C(O)c1cccc(-c2nnn(Cc3ccccc3)n2)c1`: 2.33 µM (active).
Take `CC(C)(C)c1ccc(C(=O)NCCC(=O)N2CCCC2)cc1`: the Potency was 2.33 µM (active).
Next, `COc1ccc(CNC(=O)c2ccc(C(C)(C)C)cc2)cc1`: 5.85 µM (active); `CC(C)(C)c1ccc(C(=O)NCc2ccccc2)cc1`: 14.7 µM (active).
Next, `CCCc1nn(C)c(C(=O)Nc2cccc(C)c2)c1Cl`: 5.21 µM (active).
Next, `CCCc1nn(C)c(C(=O)Nc2ccccc2)c1Cl`: 1.85 µM (active).
With `CCCc1nn(C)c(C(=O)Nc2ccc3ccccc3c2)c1Cl`, the Potency is 7.36 µM (active).
Next, `CCCc1nn(C)c(C(=O)Nc2cccc(Cl)c2)c1Cl`: 7.36 µM (active).
Next, `CCC1CN(C(=O)Nc2cccc3c2CCCC3)c2cc(C)ccc2O1` (configuration not stated): 7.36 µM (active); `COc1ccc(/C=C/c2nc3ccccc3n2Cc2ccc(OC)c(OC)c2)cc1`: 1.47 µM (active); `C/C(=N\NC(=O)OC(C)(C)C)c1ccccc1Br`: 14.7 µM (active).
Next, `CCOC(=O)c1cnn2c(C)cc(-c3ccc(F)cc3)nc12`: 4.14 µM (active); `O=C(O)c1ccc(S(=O)(=O)c2ccc3c(c2)C(=O)N(NC(=O)c2ccccc2)C3=O)cc1`: 4.14 µM (active); `COc1ccc(-c2cc(C(=O)N3CCCCC3)no2)cc1OC`: 7.36 µM (active).
As to `COc1ccc(-c2cc(C(=O)N3CCCCCC3)no2)cc1OC`, the Potency is 16.5 µM (active).
In the case of `COc1ccc(-c2cc(C(=O)N3CCCC3)no2)cc1OC`, the Potency was 5.85 µM (active).
Next, `Cc1csc(NC(=O)/C=C/c2ccc(C)o2)n1`: 5.21 µM (active); `Cc1ccc(/C=C/C(=O)Nc2ncc(C)s2)o1`: 1.04 µM (active).
Next, `CCOC(=O)C(C)On1c(-c2ccc(Cl)cc2)nc2ccc([N+](=O)[O-])cc21` (configuration not stated): 3.69 µM (active); `Cn1ccc(C(=O)Nc2ccc(Br)cc2Br)n1`: 0.521 µM (active); `O=C(Nc1ccccc1-c1ccccc1)c1cnccn1`: 13.1 µM (active).
Next, `O=C(Nc1ccccc1-c1ccccc1)c1ccc(=O)[nH]n1`: 14.7 µM (active); `Cc1ccc(NC(=O)c2cnccn2)c(Br)c1`: 5.85 µM (active); `CN(C)CCCN(C(=O)c1sc2ccccc2c1Cl)c1nc2ccc(F)cc2s1`: 9.27 µM (active).
Turning to `O=C(c1ccc2c(c1)OCCO2)N(Cc1cccnc1)c1nc2ccc(F)cc2s1`, the Potency is 4.14 µM (active).
Next, `CCc1ccc2nc(N(Cc3cccnc3)C(C)=O)sc2c1`: 16.5 µM (active); `CN(C)CCCN(C(=O)c1ccc2c(c1)OCCO2)c1nc2ccccc2s1`: 18.5 µM (active); `Cc1cc(C)nc(SCc2csc(-c3ccccc3)n2)n1`: 1.65 µM (active).
Next, `COc1ccccc1NS(=O)(=O)c1cccc(NC(=O)c2cc3ccccc3oc2=O)c1`: 4.65 µM (active); `COc1ccc(S(=O)(=O)Nc2ccccc2OC)cc1NC(=O)c1cc2ccccc2oc1=O`: 6.56 µM (active).
Next, `COc1ccc(Cl)cc1NC(=O)Cn1ccn(Cc2ccc(C)cc2)c(=O)c1=O`: 7.36 µM (active).
`O=C(NCCN1CCOCC1)c1cc(-c2cccs2)on1`: the Potency is 14.7 µM (active).
With `O=C(NCCCN1CCOCC1)c1cc(-c2cccs2)on1`, the Potency is 16.5 µM (active).
Next, `COCCNC(=O)c1cc(-c2cccc(Cl)c2)on1`: 4.14 µM (active); `COCCNC(=O)c1cc(-c2cccs2)on1`: 13.1 µM (active).

These data come from PubChem BioAssay AID2289 (National Center for Advancing Translational Sciences (NCATS), 2010).
